Laboratory results as given in paper PMC7819943, “Rice protein-binding microarrays: a tool to detect cis-acting elements near promoter regions in rice”.
The full ranking holds about 39,000 sequences; the median of “fluorescence intensity (a.u.)” is about 4,300, and the highest 2% start at about 39,000. The full list was thinned out, with the highest values kept by preference.

Biological target: T1, OsSMF1 (Oryza sativa, UniProt Q6ZLB0 1-436)
T1 sequence: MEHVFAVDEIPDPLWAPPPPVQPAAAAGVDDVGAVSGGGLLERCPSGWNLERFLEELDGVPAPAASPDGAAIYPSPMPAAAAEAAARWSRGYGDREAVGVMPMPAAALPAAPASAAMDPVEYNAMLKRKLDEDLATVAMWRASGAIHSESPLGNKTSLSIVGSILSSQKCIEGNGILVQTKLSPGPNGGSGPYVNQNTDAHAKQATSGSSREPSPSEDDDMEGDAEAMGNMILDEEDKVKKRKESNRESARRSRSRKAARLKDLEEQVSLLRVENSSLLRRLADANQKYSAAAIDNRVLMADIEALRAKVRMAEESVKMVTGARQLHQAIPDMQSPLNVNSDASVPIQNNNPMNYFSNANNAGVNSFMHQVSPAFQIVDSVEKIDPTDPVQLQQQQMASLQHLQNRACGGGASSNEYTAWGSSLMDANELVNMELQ
Assay: protein-binding microarray (RPBM); PBS, 2% BSA, 51.3 ng/ul salmon testes DNA, 50 uM zinc acetate, 200 nM TF, 25 C, 1 h; high values mean tight binding
Details: protein: recombinant; tags: N-terminal polyhistidine and DsRed monomer fusion (pET32a); chain copies: 2; label: CyDye5-dUTP incorporated in the synthesized complementary strand; 3' TTTTT single-stranded linker to array surface; dsDNA, one strand shown
Outline: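 An Axon 4000B scanner gave the binding signal as per-feature fluorescence intensity in arbitrary units. This followed washing of a custom Agilent array that had been incubated for 1 h at 25 °C with 200 nM protein in PBS, 2% BSA, salmon testes DNA and 50 µM zinc acetate. The proteins were transcription factors fused at the N-terminus to polyhistidine and DsRed, expressed in E. coli BL21-CodonPlus and purified on Ni–NTA.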

| Sequence | binding signal |
| --- | --- |
| AGAGCGATCTGATCGACCGAGTTGTGTCATGCCGTACTACCGGAGTCACCTAGTGCAG | 4330 fluorescence intensity (a.u.) |
| TGAACCCCACATGTCAGCTTTACTACTCCCTTCTTCCCTACGGAGTCACCTAGTGCAG | 4350 fluorescence intensity (a.u.) |
| TACTTATCCAGATTCAAAAGATAAAATTTATTATATTATACGGAGTCACCTAGTGCAG | 12600 fluorescence intensity (a.u.) |
| TGACTGCTGGCTCACATCCAGTCATTGGCTTAGCTAGCTGCGGAGTCACCTAGTGCAG | 4160 fluorescence intensity (a.u.) |
| TCACTCAAATTTACAGTGCATTTTCTTGTAAGTTACAGTGCGGAGTCACCTAGTGCAG | 4800 fluorescence intensity (a.u.) |
| TGGATCCGGCCCTGCATGTCCGTCCTCGCCGGTGGGCGCTCGGAGTCACCTAGTGCAG | 41400 fluorescence intensity (a.u.) |
| ATGCAGGCCACCTCACGCCACACGCTGTATCGCGCCCATACGGAGTCACCTAGTGCAG | 5790 fluorescence intensity (a.u.) |
| GATTAATACGACTACTGTCATACGTACTGTACATGTCATGCGGAGTCACCTAGTGCAG | 3720 fluorescence intensity (a.u.) |
| ATCAGCAACAATCAGGCTCCTGTGCGGTAAGTCCAACATTCGGAGTCACCTAGTGCAG | 6700 fluorescence intensity (a.u.) |
| TGACATGTGGGGCCCACGCTGACTCAGCCGCCACGTCAGACGGAGTCACCTAGTGCAG | 19600 fluorescence intensity (a.u.) |
| CATGAGGAGGATGCTGACGTCTCGAGGTGAAGGCCGCAATCGGAGTCACCTAGTGCAG | 4970 fluorescence intensity (a.u.) |
| GCTACATTTTCGTCGACGTACGTCAGTGACACATGAACTACGGAGTCACCTAGTGCAG | 4800 fluorescence intensity (a.u.) |
| TTTCAATTATTTAGGTATTAACATTAACTACTTTACTAACCGGAGTCACCTAGTGCAG | 14800 fluorescence intensity (a.u.) |
| ATACCTGATCCTACTTGTCATACACATATTTATCTTATAGCGGAGTCACCTAGTGCAG | 3620 fluorescence intensity (a.u.) |
| TTACGATATAGTGTGCCAATTGGCACACCTACATTTTAGTCGGAGTCACCTAGTGCAG | 45700 fluorescence intensity (a.u.) |
| TTAAAGAAATGGTTGGTGCTGCTCCGACTCCCTGTTTCCTCGGAGTCACCTAGTGCAG | 16200 fluorescence intensity (a.u.) |
| TGCAAATTGCGAGACGGATTTATTAAGCCTAGTTAATCCGCGGAGTCACCTAGTGCAG | 39400 fluorescence intensity (a.u.) |
| TCGGCAAGCTGAGACGGCTAGTGAACCTATCAGCCATCAGCGGAGTCACCTAGTGCAG | 15900 fluorescence intensity (a.u.) |
| GACCCAGCAAGCAAGAGCGTCTAGTCACCTCAACCACGAACGGAGTCACCTAGTGCAG | 6180 fluorescence intensity (a.u.) |
| GGAGAAACAATATTCGTCATACATTTTGAACCAGATCAAGCGGAGTCACCTAGTGCAG | 31700 fluorescence intensity (a.u.) |
| ATGGTGGAGAAGGTGACGATGACACGAGGTGATCTGGATCCGGAGTCACCTAGTGCAG | 3680 fluorescence intensity (a.u.) |

| Sequence | binding signal |
| --- | --- |
| TATGAGGGTATCAGGGTCGTTGAGGTCTCTCCTCCTACACCGGAGTCACCTAGTGCAG | 41000 fluorescence intensity (a.u.) |
| CCCAAGGAGGATGAGGTGGAGGTGGGAGTGCGCATTGAGGCGGAGTCACCTAGTGCAG | 4880 fluorescence intensity (a.u.) |
| TTTATGATAACTTTGAGTCATATCATTTTGGTAAGTCCTACGGAGTCACCTAGTGCAG | 3140 fluorescence intensity (a.u.) |
| TCGCCCGCGCCCACTGACACGTGGGGCCCGGCACGTGGGCCGGAGTCACCTAGTGCAG | 11500 fluorescence intensity (a.u.) |
| AAACGATGACTGTTAAATAGGGATTAAAAGGAAAGGATGGCGGAGTCACCTAGTGCAG | 41200 fluorescence intensity (a.u.) |
| CGCGCCGTCGTCCAGCCACCGTCACGCCGCGCGGGGCGCCCGGAGTCACCTAGTGCAG | 3830 fluorescence intensity (a.u.) |
| TGTCAGTTGGCGAGGGATGCACTGATGACTATGCTAGTGCCGGAGTCACCTAGTGCAG | 4860 fluorescence intensity (a.u.) |
| GTAAACGCATGCCTTTTCGCAAATTTGTAAAACGAAACGACGGAGTCACCTAGTGCAG | 31500 fluorescence intensity (a.u.) |
| AAGAGGATGGCTGGGAGGATGACATGTGGAGCCCACATGGCGGAGTCACCTAGTGCAG | 4450 fluorescence intensity (a.u.) |
| ATGATAACTTTTATGGTTTTGGCCGTCTGGGGATCGGAATCGGAGTCACCTAGTGCAG | 65500 fluorescence intensity (a.u.) |
| GGGGTTAGTCGCCGGAGGTGTGGCGTGTCGACACGTACGCCGGAGTCACCTAGTGCAG | 8720 fluorescence intensity (a.u.) |
| GCTCCCTCAGCCGTGGCACGTGTTCACAAGCCGTGACCAGCGGAGTCACCTAGTGCAG | 4570 fluorescence intensity (a.u.) |
| GGCGGTGCTGGTGGAGGCGGTGGTCTCGGAGGTGGAGCAGCGGAGTCACCTAGTGCAG | 46000 fluorescence intensity (a.u.) |
| TACTGCCACGTAGGCGCCACGTCAGCGAAACCGCCCTCCACGGAGTCACCTAGTGCAG | 58100 fluorescence intensity (a.u.) |
| ATCAAAGAGGATTCTGTATTGTATTGGCAACAACCGAAAACGGAGTCACCTAGTGCAG | 13800 fluorescence intensity (a.u.) |
| AAACACGCGGCATGGCGTGCCGCGATGCAGTCGGAGATGGCGGAGTCACCTAGTGCAG | 48600 fluorescence intensity (a.u.) |
| AGTCCAAGAGCGTGACGCATGTTCGGTACCACGCGCACAACGGAGTCACCTAGTGCAG | 4740 fluorescence intensity (a.u.) |
| CATTATCTAAGTTTCTTTACGTCATTATCTTCGTTTAATTCGGAGTCACCTAGTGCAG | 3230 fluorescence intensity (a.u.) |
| CCGGATCTTCAGCAGAGTCGTGTCACCTGTTTTGATCGTTCGGAGTCACCTAGTGCAG | 3890 fluorescence intensity (a.u.) |
| CCTCCGCCTTGTCCGCGTCCACGTCCACGGCCGCCGCCACCGGAGTCACCTAGTGCAG | 6310 fluorescence intensity (a.u.) |
| CCACACACCATTGCCGCATCATCCACCACCGCCTCCTCAGCGGAGTCACCTAGTGCAG | 5210 fluorescence intensity (a.u.) |
